Data as given in article PMC5540273 (PLoS ONE, 2017).

How the values were obtained:
Conditions in all cases: concentration: 1 μM, replicates: in singlicate; n = 1
CSNK1G1 = tested on: CSNK1G1
CSNK1G2 = tested on: CSNK1G2
CSNK1G3 = tested on: CSNK1G3
CSNK2A1 = tested on: CSNK2A1
CSNK2A2 = tested on: CSNK2A2
CTK = tested on: T1, CTK
T1 construct: gene MATK

DAPK1 = tested on: DAPK1
DAPK2 = tested on: DAPK2
DAPK3 = tested on: DAPK3
DCAMKL1 = tested on: T2, DCAMKL1
T2 construct: gene DCLK1

DCAMKL2 = tested on: T3, DCAMKL2
T3 construct: gene DCLK2

DCAMKL3 = tested on: T4, DCAMKL3
T4 construct: gene DCLK3

DDR1 = tested on: DDR1
DDR2 = tested on: DDR2
DLK = tested on: T5, DLK
T5 construct: gene MAP3K12

DMPK2 = tested on: T6, DMPK2
T6 construct: gene CDC42BPG

DMPK = tested on: DMPK
DRAK1 = tested on: T7, DRAK1
T7 construct: gene STK17A

DRAK2 = tested on: T8, DRAK2
T8 construct: gene STK17B

DYRK1A = tested on: DYRK1A
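Also: KINOMEscan kinase panel screen.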

Row | SMILES | %Inh (CSNK1G1) [%] | %Inh (CSNK1G2) [%] | %Inh (CSNK1G3) [%] | %Inh (CSNK2A1) [%] | %Inh (CSNK2A2) [%] | %Inh (CTK) [%] | %Inh (DAPK1) [%] | %Inh (DAPK2) [%] | %Inh (DAPK3) [%] | %Inh (DCAMKL1) [%] | %Inh (DCAMKL2) [%] | %Inh (DCAMKL3) [%] | %Inh (DDR1) [%] | %Inh (DDR2) [%] | %Inh (DLK) [%] | %Inh (DMPK2) [%] | %Inh (DMPK) [%] | %Inh (DRAK1) [%] | %Inh (DRAK2) [%] | %Inh (DYRK1A) [%]
1 | Cl.c1ccc(-c2ccc3c(Nc4ccc5[nH]ncc5c4)ccnc3c2)nc1 [GW440137] | 0 | 17 | 30 | 0 | 8 | 0 | 15 | 0 | 23 | 12 | 0 | 0 | 67 | 3 | 1 | 6 | 0 | 0 | 6 | 21
2 | COc1ccc(-c2coc3ccc(-c4nnc(SCc5ccc(OC)c(C(F)(F)F)c5)o4)cc23)cc1 | 0 | 24 | 0 | 22 | 24 | 10 | 15 | 0 | 0 | 38 | 8 | 0 | 2 | 0 | 0 | 0 | 0 | 0 | 0 | 0
3 | CN(c1ccc(NC(=O)Nc2cc(C(F)(F)F)ccc2F)cc1)c1ccnc(Nc2ccc(S(N)(=O)=O)cc2)n1 [GW809893] | 5 | 0 | 18 | 13 | 0 | 23 | 0 | 0 | 0 | 3 | 2 | 6 | 97.6 | 93.9 | 14 | 9 | 0 | 0 | 18 | 17
4 | Cl.Cl.NCC(C(=O)Nc1cc(Br)c(-c2ccnc3[nH]ccc23)s1)c1ccccc1 (stereo not shown) [GSK1269851] | 0 | 4 | 35 | 79 | 73 | 7 | 0 | 0 | 15 | 9 | 3 | 0 | 0 | 0 | 4 | 0 | 27 | 98.8 | 0 | 50
5 | COc1cccc(C2=C(Nc3ccc(Cl)c(C(=O)O)c3)C(=O)NC2=O)c1 [SB-390769] | 11 | 0 | 0 | 0 | 7 | 95.9 | 0 | 0 | 99.9 | 100 | 20 | 1 | 0 | 36 | 0 | 0 | 0 | 100 | 100 | 18
6 | C[C@@H](Oc1cc(-n2cnc3cc(-c4ccnc(NCCS(C)(=O)=O)c4)ccc32)sc1C(N)=O)c1ccccc1Cl [GSK907232] | 13 | 0 | 14 | 16 | 37 | 5 | 64 | 12 | 17 | 26 | 1 | 0 | 0 | 0 | 12 | 0 | 0 | 0 | 4 | 31
7 | Cl.NC(=O)c1cccc(Nc2nccc(Nc3ccc(Oc4c(Cl)cccc4Cl)c(Cl)c3)n2)c1 [GW659009] | 0 | 2 | 7 | 3 | 45 | 34 | 24 | 8 | 44 | 0 | 0 | 0 | 0 | 0 | 0 | 64 | 0 | 0 | 0 | 3
8 | COc1cccc(C(=O)Nc2cccc(Oc3ccc4nc(NC(=O)C5CC5)cn4n3)c2)c1 | 13 | 0 | 30 | 0 | 17 | 0 | 0 | 4 | 9 | 20 | 17 | 49 | 100 | 99.7 | 18 | 27 | 0 | 0 | 24 | 0
9 | CC(C)c1nc(-c2cccc(NS(=O)(=O)c3c(F)cccc3F)c2F)c(-c2ccnc(Nc3ccc(N4CCOCC4)nc3)n2)s1 [GSK2008607] | 21 | 0 | 6 | 7 | 32 | 55 | 2 | 1 | 34 | 57 | 46 | 82 | 99.3 | 88 | 93.2 | 20 | 0 | 0 | 0 | 0
10 | COc1cc2c(cc1OCCN1CCNCC1)ncc1c3ccc(C#N)cc3[nH]c21 | 0 | 0 | 4 | 63 | 92.4 | 15 | 14 | 4 | 4 | 38 | 3 | 4 | 0 | 1 | 85 | 0 | 5 | 99.5 | 99.6 | 93.1
11 | CCc1ccc(-c2ccc3c(c2)-c2c(cnn2C)S(=O)(=O)N3C)cc1 | 0 | 2 | 0 | 0 | 10 | 26 | 1 | 0 | 5 | 0 | 0 | 0 | 0 | 2 | 0 | 0 | 0 | 0 | 0 | 0
12 | O=C(Nc1ccccc1F)NC1CCN(c2ccnc(Nc3ccc(F)cc3)n2)CC1 [GSK1379800] | 3 | 0 | 12 | 0 | 0 | 0 | 0 | 0 | 20 | 0 | 0 | 0 | 0 | 31 | 24 | 4 | 0 | 0 | 0 | 4
13 | COC(=O)Nc1nc2ccc(Oc3ccc(NC(=O)Nc4cc(C(F)(F)F)ccc4F)cc3)cc2n1C.Cl [GW692089] | 6 | 0 | 12 | 0 | 1 | 0 | 0 | 0 | 0 | 6 | 0 | 9 | 100 | 99.9 | 31 | 0 | 0 | 0 | 9 | 2
14 | O=C(Nc1cccc(Oc2ccc3nc(NC(=O)C4CC4)cn3n2)c1)c1ccccc1C(F)(F)F | 8 | 0 | 26 | 0 | 0 | 0 | 0 | 5 | 7 | 39 | 0 | 0 | 98.9 | 88 | 7 | 17 | 0 | 0 | 21 | 12
15 | COc1cc(Nc2nccc(N3CCC(NC(=O)c4cc5ccccc5s4)C3)n2)cc(OC)c1OC (stereo not shown) [GSK1379760] | 9 | 13 | 8 | 27 | 0 | 0 | 54 | 20 | 1 | 13 | 14 | 0 | 0 | 39 | 31 | 5 | 0 | 0 | 0 | 0
16 | CN(C)Cc1ccc(-c2ccc3c(Nc4ccc(Oc5ccccn5)cc4)ccnc3c2)o1 [GW567148] | 0 | 0 | 0 | 0 | 0 | 16 | 0 | 0 | 0 | 14 | 0 | 0 | 38 | 45 | 69 | 0 | 0 | 4 | 0 | 13
17 | CNC(=O)c1ccccc1Nc1nc(Nc2ccc(N3CCOCC3)cc2)ncc1Cl.Cl [GSK1576028] | 66 | 85 | 56 | 99.8 | 99.9 | 34 | 95 | 69 | 89 | 52 | 31 | 81 | 95.1 | 73 | 95 | 25 | 81 | 95.1 | 60 | 94.4
18 | NCCCC(NC(=O)c1cc(Br)c(-c2ccnc3[nH]ccc23)s1)c1ccccc1.O=C(O)C(F)(F)F.O=C(O)C(F)(F)F (stereo not shown) [GSK1287544] | 57 | 97.2 | 94.8 | 27 | 20 | 0 | 0 | 0 | 0 | 8 | 3 | 0 | 0 | 2 | 17 | 94.2 | 28 | 61 | 0 | 48
19 | c1ccc(-c2n[nH]cc2Nc2ccnc3ccccc23)nc1 [GW694077] | 100 | 1 | 12 | 54 | 68 | 0 | 23 | 60 | 66 | 23 | 0 | 12 | 0 | 10 | 74 | 0 | 0 | 99.4 | 0 | 99.9
20 | Nc1ncc(-c2cccnc2)c2scc(-c3ccc4c(c3)CCN4C(=O)Cc3ccccc3)c12 [GSK683281] | 32 | 9 | 58 | 77 | 28 | 9 | 0 | 0 | 27 | 20 | 1 | 34 | 63 | 0 | 6 | 72 | 4 | 1 | 0 | 23
